The values below come from PubChem BioAssay AID651956 (Broad Institute, 2012).

Results with a measured potency or affinity are listed apart. Records with an inconclusive call do not appear. A number with no mark means an inactive call. Active and inactive are the calls of the source.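 How the source made its calls: active means in every test run, a fitted half-maximal concentration for signal decrease at or below twice the highest tested concentration; inconclusive means runs disagree, flat 30 to 70% decrease, or poor fit; inactive means the rest.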

The assay can be described thus: miR-122 activators in hepatoma reporter cells, dose response, cell-based, Huh7 psiCHECK-miR122, Renilla luciferase, cherry-picked (AID 651956).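 Further: Renilla luciferase from a miR-122 sensor reporter so lower signal means miR-122 activation; 0% = median neutral control wells and -100% = median positive control wells.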 The following applies: 48 h; series mostly up to 35 µM; activity change, negative = signal decrease: at the top concentration.
On to `CCC(=O)Nc1ccc2c(c1)C(=O)N(C)[C@@H]1CC[C@H](CC(=O)NCCN3CCCCC3)O[C@H]1CO2`, for which the “activity change, negative = signal decrease” value was -46.3%.

Take `CCNC(=O)Nc1ccc2c(c1)C(=O)N(C)[C@H]1CC[C@H](CC(=O)Nc3cccc(F)c3)O[C@@H]1CO2`: the “activity change, negative = signal decrease” value was 147%. As to `O=C(c1cccc(F)c1)N1C[C@@H]2[C@H](c3ccccc31)[C@H](CO)N2C(=O)Cc1ccccc1`, the “activity change, negative = signal decrease” value was 4.17%. Still for that read-out and setting: next, `Cc1cc(CN(C)C(=O)c2cc(COc3ccc4ncccc4c3)on2)on1`: -27.4%. As to `COCC(=O)N(C)C[C@H]1Oc2cc(-c3ccccc3F)ccc2S(=O)(=O)N([C@@H](C)CO)C[C@@H]1C`, the “activity change, negative = signal decrease” value was -55.7%. On to `COCC(=O)Nc1ccc2c(c1)C(=O)N(C)[C@@H]1CC[C@@H](CC(=O)NC3CCCC3)O[C@H]1CO2`, for which the “activity change, negative = signal decrease” value is 156% [at 30 µM]. For the compound `CNC(=O)C[C@@H]1CC[C@@H]2[C@H](COc3ccc(NC(=O)c4cccc(OC)c4)cc3C(=O)N2C)O1`, the “activity change, negative = signal decrease” value is 16.2%. Still for that read-out and setting: next, `CC1CCN(CCc2nc3cc(NC(=O)Nc4ccccc4)ccc3n2C)CC1`: 30.1%; `CN1C(=O)c2cc(NC(=O)Cc3ccccc3)ccc2OC[C@@H]2O[C@@H](CC(=O)O)CC[C@H]21`: 45.6%; `O=C(COc1ccccc1F)N1CCc2ccccc2C1`: 42.4%. Turning to `CNC(=O)C[C@H]1CC[C@H]2[C@@H](COc3ccc(NC(=O)C(C)C)cc3C(=O)N2C)O1`, the “activity change, negative = signal decrease” value is -10%. For the compound `CN1C(=O)c2cc(NC(=O)Cc3ccccc3)ccc2OC[C@H]2O[C@@H](CC(=O)NC3CCC3)CC[C@H]21`, the “activity change, negative = signal decrease” value is -7.88%. Take `CNC(=O)C[C@@H]1CC[C@@H]2[C@@H](COc3ccc(NC(=O)Cc4cccs4)cc3C(=O)N2C)O1`: the “activity change, negative = signal decrease” value is -28.9%. As for `COC(=O)C[C@H]1CC[C@@H]2[C@@H](COc3ccc(NC(=O)c4ccc(F)c(F)c4)cc3C(=O)N2C)O1`, the “activity change, negative = signal decrease” value was -37.6%. With `CN1C(=O)c2cc(NC(=O)c3cccs3)ccc2OC[C@H]2O[C@@H](CC(=O)NCCN3CCCCC3)CC[C@@H]21`, the “activity change, negative = signal decrease” value is 178%. For the compound `COCC(=O)N1[C@H](CO)[C@H]2c3ccccc3N(C(=O)C3CC3)C[C@H]21`, the “activity change, negative = signal decrease” value was 0%. On to `O=C(COc1cccc2ccccc12)Nc1nc2ccccc2[nH]1`, for which the “activity change, negative = signal decrease” value is 64.7%. As for `CC(=O)N1[C@H](CNC(=O)C2CC2)[C@H](c2ccc(-c3cccc(F)c3)cc2)[C@@H]1CO`, the “activity change, negative = signal decrease” value is 0%. For the compound `O=C(COC(=O)Cc1ccc(S(=O)(=O)N2CCOCC2)s1)Nc1ccc2c(c1)OCO2`, the “activity change, negative = signal decrease” value was -26.8%. For `CN1C(=O)c2cc(NC(=O)c3ccccc3F)ccc2OC[C@H]2O[C@H](CC(=O)NCc3ccc4c(c3)OCO4)CC[C@@H]21`, the “activity change, negative = signal decrease” value is -44.2%. For the compound `N=c1c2c(-c3ccccc3)c(-c3ccccc3)n(Cc3ccccc3)c2ncn1CCCO`, the “activity change, negative = signal decrease” value is 45.8%. As for `COCC(=O)Nc1ccc2c(c1)C(=O)N(C)[C@@H]1CC[C@H](CC(=O)Nc3cn(C)nc3C)O[C@H]1CO2`, the “activity change, negative = signal decrease” value is -30.8%.

`C/C=C/c1ccc([C@H]2[C@@H](CO)N[C@@H]2CN(CC)C(=O)CN2CCOCC2)cc1`: the “activity change, negative = signal decrease” value is 10.4%. For the compound `CCCC(=O)Nc1ccc2c(c1)C(=O)N(C)[C@@H]1CC[C@H](CC(=O)NCCOC)O[C@H]1CO2`, the “activity change, negative = signal decrease” value was 57.9%. For the compound `Cc1noc(C)c1NC(=O)Nc1ccc2c(c1)C(=O)N(C)[C@@H]1CC[C@H](CC(=O)N[C@H]3CCN(Cc4ccccc4)C3)O[C@H]1CO2`, the “activity change, negative = signal decrease” value was 231%. As for `C/C=C/c1ccc([C@H]2[C@@H](CO)N[C@@H]2CN(C(=O)c2ccccc2F)C(C)C)cc1`, the “activity change, negative = signal decrease” value was 179%. For `Cc1ccc(NCC(=O)c2ccccc2)cc1Cl`, the “activity change, negative = signal decrease” value is 215%. Turning to `CN(C)C(=O)C[C@@H]1CC[C@@H]2[C@@H](COc3ccc(NC(=O)C4CC4)cc3C(=O)N2C)O1`, the “activity change, negative = signal decrease” value was -4.71%. Consider `O=C(Nc1ccc(CN2CCOCC2)cc1)c1ccc(-c2ccc(Cl)cc2Cl)o1`, for which the “activity change, negative = signal decrease” value was -3.51%.

For the compound `Cc1ccc(S(=O)(=O)NCCCNS(C)(=O)=O)cc1`, the “activity change, negative = signal decrease” value is -0.902%. Take `CN1C(=O)c2cc(NC(=O)c3cccc(F)c3)ccc2OC[C@@H]2O[C@H](CC(=O)NC3CCC3)CC[C@@H]21`: the call was inactive.

Turning to `CCOC(=O)C1CCN(C(c2cccnc2)c2c(NC(=O)c3ccco3)sc(C)c2C)CC1` (stereo not drawn), the “activity change, negative = signal decrease” value is -28.7%.

Turning to `CCCCC(=O)OCC(=O)c1[nH]c(C)c(C(=O)OCC)c1C`, the “activity change, negative = signal decrease” value was -21.6%. The same measure, in the same setting: under `COc1ccc(CN2CCOC2=O)cc1OC` stands 60.2%.

Regarding `Cc1cccc(NC(=O)Nc2ccc3c(c2)C(=O)N(C)[C@H]2CC[C@H](CC(=O)O)O[C@H]2CO3)c1`, the “activity change, negative = signal decrease” value is -12.9%. The same measure, in the same setting: under `O=C(Nc1ccccc1F)N1C[C@H]2[C@@H](c3ccccc31)[C@@H](CO)N2C(=O)C1CC1` stands -13.7%. The same measure, in the same setting: next, `C[C@H](O)C#Cc1ccc2c(c1)O[C@@H](CN(C)Cc1ccc(-c3ccccc3)cc1)[C@H](C)CN([C@H](C)CO)S2(=O)=O`: 45.2%; `NC(=O)c1csc(-c2ccncc2)n1`: 38.7%.
